Screens deposited in PubChem by several laboratories.
An excerpt weighted towards active compounds, which were near 3.8% of everything screened.
Shn3 3UTR inh: inhibitors of Schnurri-3 3'UTR reporter in osteoblasts. Clone20 osteoblast Shn3 3'UTR firefly luciferase, 24 h. inhibition, % at 12.5 µM. hit rate 0.52% among 360,000. AID 588674;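 active means mean inhibition of at least 75% with every replicate also reaching 75%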
Jurkat NFkB inh: lowers PMA/ionomycin-induced NF-kB signal in Jurkat cells. PMA/ionomycin-induced NF-kB luciferase reporter, luminescence. inhibition, % at 4 µM. hit rate 0.53% among 330,000; in the data active means inhibition above about 50%
Gli-Sufu antag: Gli-Sufu pathway antagonism. hit rate 0.74% among 340,000. inhibition, % at 5 µM. Sufu-KO-LIGHT fibroblasts, Gli luciferase reporter luminescence. AID 588413;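 active means inhibition above about 55%, limit read from the data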
697 NFkB inh: lowers PMA/ionomycin-induced NF-kB signal in 697 B cells; 697 B-cell NF-kB luciferase reporter, 16 h; inhibition, % at 4 µM; hit rate 0.33% among 330,000; AID 435022; in the data active means inhibition above about 35%
Mdm2 MdmX PPI: disrupts the human Mdm2-MdmX interaction; O15151+Q00987; SaOS-2 split-luciferase Mdm2/MdmX complementation, luminescence; inhibition, % at 8 µM; hit rate 3% among 330,000; AID 485346;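 active means inhibition of at least 50% at 8 µM in the primary screen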
697 NFkB conf: lowers PMA/ionomycin-induced NF-kB signal in 697 B cells; 697 B-cell NF-kB luciferase, 16 h; shares compounds with 697 NFkB inh; inhibition, % at 4 µM; hit rate 35% among 2,000; AID 449746; in the data active means inhibition mostly above about 28%, no sharp cut-off; inactive means mostly below about 22%
Large screens that a line does not name were inactive (follow-up assays come after a bar, where shown).

CCC(=O)N1c2ccccc2[C@@H](N(C(C)=O)c2ccccc2)C[C@H]1C	697 NFkB inh 51 | 697 NFkB conf 38
Cc1cc(NC(=O)C(C)Oc2ccccc2)no1 (centres undefined)	none
COc1cccc(CNc2ncnc3cc(OC)c(OC)cc23)c1	none
COc1ccc2nc3n(c(=O)c2c1)-c1cc(Cl)ccc1C(=O)NC3Cc1ccccc1 (centres undefined)	none (no result: Shn3 3UTR inh, Gli-Sufu antag)
O=C(NCc1cccc(C(F)(F)F)c1)c1csc([C@@H]2O[C@H](CO)[C@H](O)[C@H](O)[C@H]2O)n1	none (no result: Jurkat NFkB inh, Gli-Sufu antag, 697 NFkB inh, Mdm2 MdmX PPI)
COc1cc(NC(=O)Cn2cnc3c(NCc4ccccc4)ncnc32)cc(OC)c1OC	none (no result: Jurkat NFkB inh)
Cc1cc(S(=O)(=O)Nc2ccc(C(=O)NCc3cccnc3)cc2)ccc1F	none
O=C(NC(=S)Nc1cccc([N+](=O)[O-])c1)C1CCCCC1	none
O=C(c1ccc(Cl)c(S(=O)(=O)NCc2cccnc2)c1)N1CCCC1	none
COc1ccc(-c2cc(=Nc3c(C)n(C)n(-c4ccccc4)c3=O)c3ccccc3o2)cc1	none
O=C1NC(c2cc(Cl)cc([N+](=O)[O-])c2O)Nc2ccccc21 (centres undefined)	697 NFkB inh 36 | 697 NFkB conf inactive
CCN1C(=NCCc2ccc([N+](=O)[O-])cc2)N[C@@H](c2ccccc2)[C@H](C(=O)OC)[C@H]1C	none
COc1cc(-c2cc(=O)c3c(O)c(OC)c(OC)c(OC)c3o2)cc(OC)c1OC	697 NFkB inh 39 | 697 NFkB conf 38
CC(C)(C)CC(C)(C)c1ccc(O)c(Cc2ccc(Cl)cc2Cl)c1	none (no result: Jurkat NFkB inh, 697 NFkB inh, Mdm2 MdmX PPI)
COc1ccc(/C(O)=C2/C(=O)C(=O)N(CCCN3CCOCC3)C2c2ccc(N(C)C)cc2)cc1 (centres undefined)	none
CCc1cccc(C)c1NC(=S)N(CCN(C)C)C(C)c1cccnc1 (centres undefined)	none
Cc1nnsc1S(=O)c1ccc(Cl)c(Cl)c1 (centres undefined)	none
CCC(=O)Nc1c(C)nn(-c2ccc(C)c(C)c2)c1C	none
c1ccc2c(c1)Nc1cc3ccccc3cc1S2	none
CN(C)S(=O)(=O)c1cccc(NC(=O)CNc2cccc(S(=O)(=O)N3CCCCC3)c2)c1	none (no result: Jurkat NFkB inh, Gli-Sufu antag, 697 NFkB inh, Mdm2 MdmX PPI)
Cc1c(NC(=O)/C=C/c2cn(-c3ccccc3)nc2-c2ccccc2)c(=O)n(-c2ccccc2)n1C	697 NFkB inh 35 | 697 NFkB conf 28
O=[N+]([O-])c1ccn(-c2nc(-c3ccccc3)cc(C(F)(F)F)n2)n1	697 NFkB inh 39 | 697 NFkB conf inactive
Cc1ccc(NC(=O)c2ccc(-c3nn(C)c(=O)c4ccccc34)cc2)cc1	697 NFkB inh 42 | 697 NFkB conf inactive
CC(=O)Nc1ccc2nc(SCC(=O)O)sc2c1	697 NFkB inh 36 | 697 NFkB conf inactive
CC1(C)Cc2ccccc2C(/C(=N\Nc2cccc(Cl)c2)C(N)=O)=N1	none
CC(C)(C)[C@H](NC(=O)c1ccc(N)c(Cl)c1)C(=O)N1CCC[C@H]1C(=O)N[C@H](C#N)CC(=O)O	none (no result: Jurkat NFkB inh, Gli-Sufu antag, 697 NFkB inh, Mdm2 MdmX PPI)
CCC(C)NC(=O)c1c(N)n(/N=C/c2ccccn2)c2nc3ccccc3nc12 (centres undefined)	697 NFkB inh 52 | 697 NFkB conf 44
ClCc1nnc(-c2ccccc2)o1	697 NFkB inh 35 | 697 NFkB conf 29
CCN(CC(=O)Nc1c(F)cccc1F)C(=O)c1cc(S(=O)(=O)N(C)C)ccc1N1CCCC1	697 NFkB inh 38 | 697 NFkB conf 30
NNC(=O)COc1ccc(-c2nccc(-c3ccc(F)cc3)n2)cc1	697 NFkB inh 60 | 697 NFkB conf 50
CC(=O)c1ccccc1C(=O)N1CCC(n2nccc2NC(=O)C2CC2)CC1	none
O=C(NCCS(=O)(=O)N1CCN(c2cccc(Cl)c2)CC1)c1ccco1	697 NFkB inh 35 | 697 NFkB conf inactive
COc1ccc(NS(=O)(=O)c2cc(NC(=O)c3nn(C)c(=O)c4ccccc34)ccc2OC)cc1	697 NFkB inh 37 | 697 NFkB conf inactive
C/C(=N\NC(=O)c1ccco1)c1ccc(NC(=O)C(F)(F)F)cc1	none
CCC1CCCCN1CCCNC(=O)c1ccc2nc(N3CCCCC3)sc2c1 (centres undefined)	none | 697 NFkB conf inactive
O=[N+]([O-])c1cc(S(=O)(=O)O)cc([N+](=O)[O-])c1NN(c1ccccc1)c1ccccc1	none
Oc1ccc(Cc2ccccc2)c2cccnc12	none (no result: Jurkat NFkB inh, 697 NFkB inh, Mdm2 MdmX PPI)
CC(=C\c1ccccc1)/C=C1/SC(=O)N(CCCC(=O)Nc2ccc(C(=O)O)cc2)C1=O	697 NFkB inh 75 | 697 NFkB conf 70
CC(Oc1ccccc1)C(=O)Nc1nc(-c2ccncc2)cs1 (centres undefined)	none
CC(=O)/C(C#N)=C1\NC(=O)C(Cc2ccccc2)S1 (centres undefined)	none | 697 NFkB conf inactive
Cc1cc(NC(=O)COc2coc(CN3CCN(c4ccccc4F)CC3)cc2=O)no1	none
Cc1ccnc(Nc2nc(-c3ccccc3)cs2)c1	none | 697 NFkB conf inactive
Cc1ccc(-c2nn3c(C)nnc3c3ccccc23)cc1S(=O)(=O)NCCN1CCOCC1	697 NFkB inh 53 | 697 NFkB conf 30
NC(=O)c1ccc(NC(=O)COC(=O)C2COc3ccccc3O2)cc1 (centres undefined)	none
COc1ccccc1C(=O)CSc1ccccn1	none
COCCCNc1ccn2nc(-c3ccc(OCc4ccccc4)cc3)cc2n1	none (no result: Jurkat NFkB inh, Gli-Sufu antag, 697 NFkB inh, Mdm2 MdmX PPI)
Nc1nc2ccc(Cl)cc2c2nc(-c3ccco3)nn12	697 NFkB inh 36 (no result: Shn3 3UTR inh, Gli-Sufu antag) | 697 NFkB conf 28
COC(=O)[C@@]12OC[C@]34[C@H]([C@@H](O)[C@@H]1O)[C@@]1(C)C(=O)C(O[C@@H]5OC(CO)[C@@H](O)[C@@H](O)[C@@H]5O)=C[C@@H](C)[C@@H]1C[C@H]3OC(=O)[C@H](OC(=O)/C=C(\C)C(C)(C)OC(C)=O)[C@@H]24 (some centres undefined)	697 NFkB inh 44 (no result: Shn3 3UTR inh) | 697 NFkB conf 80
O=[N+]([O-])c1ccc(Sc2ccc(F)cc2)nc1	none
COCCNC(=O)c1c(N)n(-c2cccc(C)c2)c2nc3ccccc3nc12	697 NFkB inh 35 | 697 NFkB conf inactive
CCCS(=O)(=O)NC(=O)C1(C)CCN(C(=O)c2cc(C)nn2C(C)(C)C)C1 (centres undefined)	none (no result: Jurkat NFkB inh, Gli-Sufu antag, 697 NFkB inh, Mdm2 MdmX PPI)
CC(C)C(NC(=O)c1ccccc1NC(=O)C(C)(C)C)C(=O)N1CCOCC1 (centres undefined)	none
COc1cccc(C(NC(C)=O)c2nc(-c3ccc(OC)nc3)cs2)c1 (centres undefined)	none (no result: Jurkat NFkB inh, Gli-Sufu antag, 697 NFkB inh, Mdm2 MdmX PPI)
Cc1nc2c(ccc3nc(NC(=O)c4ccc5c(c4)OCCO5)sc32)s1	none | 697 NFkB conf inactive
C/C(=N\Nc1ccc(C(=O)O)cc1)c1ccc(Cl)s1	none | 697 NFkB conf inactive
CC(C)c1[nH]nc2c1C(c1ccco1)C(C#N)=C(N)O2 (centres undefined)	697 NFkB inh 49 | 697 NFkB conf 30
COc1ccc(-c2ccc(N(C)C)cc2)cc1[C@H]1[C@H]2C=CC[C@@H](C)[C@@H]2C(=O)N1Cc1ccccc1	697 NFkB inh 51 | 697 NFkB conf 36
COc1cc2c(cc1NC(=S)NC(=O)/C=C/c1ccc(OC)c(OC)c1)oc1ccccc12	none (no result: Jurkat NFkB inh, 697 NFkB inh, Mdm2 MdmX PPI)
CCCCCC(=O)N1C[C@@H](n2cc(-c3ccc(F)cc3)nn2)[C@H](O)C[C@@H]1c1ccc(OC)cc1	none (no result: Jurkat NFkB inh, Gli-Sufu antag, 697 NFkB inh, Mdm2 MdmX PPI)
Cc1cc(OC(=O)c2ccc(Cl)cc2Cl)c([N+](=O)[O-])c(=O)[nH]1	none
